# Laboratory results: article PMC7862700, “An all-to-all approach to the identification of sequence-specific readers for epigenetic DNA modifications on cytosine”
# Tests used:
# Assay in all cases: DAPPL (digital affinity profiling via proximity ligation, sequencing); 10 mM Tris-HCl pH 7.5, 50 mM NaCl, 1 mM DTT, 4% glycerol, room temperature, 30 min; GST-TFs on glutathione beads, 16-mer random dsDNA library, 0.1% formaldehyde crosslink after washing; high values mean tight binding
# Conditions in all cases: protein: recombinant; tags: N-terminal GST; dsDNA, one strand shown
# [1] = molecular target: T1, ERF (Homo sapiens, UniProt P50548 1-548)
# T1 sequence: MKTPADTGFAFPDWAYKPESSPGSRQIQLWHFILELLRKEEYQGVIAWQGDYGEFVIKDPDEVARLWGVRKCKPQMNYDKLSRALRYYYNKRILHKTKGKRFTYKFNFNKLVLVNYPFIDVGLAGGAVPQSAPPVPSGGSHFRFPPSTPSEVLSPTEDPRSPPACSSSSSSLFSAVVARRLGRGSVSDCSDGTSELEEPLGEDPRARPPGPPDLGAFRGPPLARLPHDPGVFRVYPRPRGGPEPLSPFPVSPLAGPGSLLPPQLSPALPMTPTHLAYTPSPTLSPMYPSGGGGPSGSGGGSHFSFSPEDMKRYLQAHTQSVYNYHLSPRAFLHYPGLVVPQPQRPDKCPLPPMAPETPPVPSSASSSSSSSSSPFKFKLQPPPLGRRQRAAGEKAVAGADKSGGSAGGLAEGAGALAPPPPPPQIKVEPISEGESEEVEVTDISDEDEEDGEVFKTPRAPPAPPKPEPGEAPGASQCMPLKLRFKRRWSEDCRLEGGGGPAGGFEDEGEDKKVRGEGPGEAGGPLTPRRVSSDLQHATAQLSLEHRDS
# Summary of the method: (§1)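 Pools were built from human transcription factors expressed in yeast as GST fusions, captured on glutathione beads and DNA-barcoded, along with a tag-only sample. Incubation with 200 nmole of a 16-mer random double-stranded DNA library lasted 30 min at room temperature in Tris/NaCl/DTT/glycerol buffer, and was followed by washing, 0.1% formaldehyde crosslinking, proximity ligation, PCR amplification and Illumina NextSeq500 sequencing. Binding signal is the quotient of each hexamer's read frequency for a factor and its frequency for the tag-only sample.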
# [2] = molecular target: T2, ETV3L (Homo sapiens, UniProt Q6ZN32 1-361)
# T2 sequence: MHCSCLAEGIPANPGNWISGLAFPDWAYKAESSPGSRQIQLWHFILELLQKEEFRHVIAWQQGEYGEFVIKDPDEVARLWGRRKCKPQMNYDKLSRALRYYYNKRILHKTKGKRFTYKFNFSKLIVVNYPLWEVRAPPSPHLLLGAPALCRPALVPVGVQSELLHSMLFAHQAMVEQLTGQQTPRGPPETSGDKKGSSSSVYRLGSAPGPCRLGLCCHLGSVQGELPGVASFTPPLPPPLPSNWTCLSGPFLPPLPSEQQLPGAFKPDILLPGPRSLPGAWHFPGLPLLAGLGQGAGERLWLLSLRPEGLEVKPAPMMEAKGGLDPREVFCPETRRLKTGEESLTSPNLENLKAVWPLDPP
# Summary of the method: as §1
# [3] = molecular target: T3, ETS2 (Homo sapiens, UniProt P15036 1-469)
# T3 sequence: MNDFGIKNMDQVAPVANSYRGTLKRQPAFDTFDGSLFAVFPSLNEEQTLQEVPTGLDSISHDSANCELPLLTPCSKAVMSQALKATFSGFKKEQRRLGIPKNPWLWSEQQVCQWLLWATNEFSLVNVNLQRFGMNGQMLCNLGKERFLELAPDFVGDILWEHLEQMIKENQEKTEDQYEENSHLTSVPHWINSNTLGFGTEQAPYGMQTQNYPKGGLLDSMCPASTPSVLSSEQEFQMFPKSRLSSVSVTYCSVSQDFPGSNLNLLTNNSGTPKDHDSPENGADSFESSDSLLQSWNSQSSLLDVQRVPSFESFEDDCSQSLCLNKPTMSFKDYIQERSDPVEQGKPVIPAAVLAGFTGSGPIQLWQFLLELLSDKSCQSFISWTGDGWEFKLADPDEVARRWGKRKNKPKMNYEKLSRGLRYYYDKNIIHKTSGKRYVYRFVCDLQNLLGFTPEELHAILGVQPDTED
# Summary of the method: as §1
# [4] = molecular target: T4, SPDEF (Homo sapiens, UniProt O95238 1-335)
# T4 sequence: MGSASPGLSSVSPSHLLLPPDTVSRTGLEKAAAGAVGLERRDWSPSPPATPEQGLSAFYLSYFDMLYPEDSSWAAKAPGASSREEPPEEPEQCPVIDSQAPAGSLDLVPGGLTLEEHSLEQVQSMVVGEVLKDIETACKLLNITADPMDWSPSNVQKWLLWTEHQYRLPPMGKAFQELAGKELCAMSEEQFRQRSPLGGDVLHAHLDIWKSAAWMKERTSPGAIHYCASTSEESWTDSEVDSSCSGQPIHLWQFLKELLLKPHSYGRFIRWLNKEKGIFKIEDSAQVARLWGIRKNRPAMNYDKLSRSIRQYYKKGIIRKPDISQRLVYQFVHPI
# Summary of the method: as §1
# [5] = molecular target: T5, ETV7 (Homo sapiens, UniProt Q9Y603 1-341)
# T5 sequence: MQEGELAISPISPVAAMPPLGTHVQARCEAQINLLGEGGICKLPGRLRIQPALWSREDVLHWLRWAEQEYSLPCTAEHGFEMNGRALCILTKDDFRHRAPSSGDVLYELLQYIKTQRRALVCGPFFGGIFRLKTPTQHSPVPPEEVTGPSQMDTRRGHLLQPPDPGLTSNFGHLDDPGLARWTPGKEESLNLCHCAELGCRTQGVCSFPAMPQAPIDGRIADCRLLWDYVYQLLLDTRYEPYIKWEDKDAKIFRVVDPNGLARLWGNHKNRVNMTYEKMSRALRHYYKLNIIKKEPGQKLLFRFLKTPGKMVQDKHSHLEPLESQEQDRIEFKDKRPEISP
# Summary of the method: as §1
# [6] = molecular target: T6, ELF5 (Homo sapiens, UniProt Q9UKW6-2 1-255)
# T6 sequence: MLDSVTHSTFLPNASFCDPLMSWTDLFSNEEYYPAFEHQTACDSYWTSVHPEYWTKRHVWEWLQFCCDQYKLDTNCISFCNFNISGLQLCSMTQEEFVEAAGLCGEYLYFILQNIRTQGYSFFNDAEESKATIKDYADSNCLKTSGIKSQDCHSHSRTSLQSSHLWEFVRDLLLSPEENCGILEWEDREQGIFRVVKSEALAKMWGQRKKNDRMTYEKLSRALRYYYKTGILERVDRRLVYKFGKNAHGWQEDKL
# Summary of the method: as §1
# [7] = molecular target: T7, ETV3 (Homo sapiens, UniProt P41162-2 1-143)
# T7 sequence: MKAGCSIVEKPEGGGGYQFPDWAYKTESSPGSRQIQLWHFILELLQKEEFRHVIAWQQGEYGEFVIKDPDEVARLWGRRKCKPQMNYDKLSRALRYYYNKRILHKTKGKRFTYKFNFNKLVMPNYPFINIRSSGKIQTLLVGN
# Summary of the method: as §1
# [8] = molecular target: ETV6 (Homo sapiens, UniProt P41212 1-452)
# Summary of the method: as §1
# Chain of ETV6 (P41212 whole entry): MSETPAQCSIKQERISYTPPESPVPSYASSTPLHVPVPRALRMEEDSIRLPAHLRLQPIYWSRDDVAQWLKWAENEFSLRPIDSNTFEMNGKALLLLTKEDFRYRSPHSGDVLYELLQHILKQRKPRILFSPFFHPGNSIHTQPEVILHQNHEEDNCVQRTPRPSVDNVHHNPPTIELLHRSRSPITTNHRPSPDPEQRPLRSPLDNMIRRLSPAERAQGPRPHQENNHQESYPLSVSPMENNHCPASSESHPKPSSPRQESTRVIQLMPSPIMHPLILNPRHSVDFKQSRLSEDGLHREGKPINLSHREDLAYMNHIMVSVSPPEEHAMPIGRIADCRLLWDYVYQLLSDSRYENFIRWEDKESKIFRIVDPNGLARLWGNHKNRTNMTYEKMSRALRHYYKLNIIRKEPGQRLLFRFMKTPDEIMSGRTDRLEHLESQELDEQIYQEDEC
Sequence,binding signal [1],binding signal [2],binding signal [3],binding signal [4],binding signal [5],binding signal [6],binding signal [7],binding signal [8]
TTACAT,"1.41 fold enrichment (6-mer frequency, TF over GST control)","1.26 fold enrichment (6-mer frequency, TF over GST control)","1.34 fold enrichment (6-mer frequency, TF over GST control)","1.41 fold enrichment (6-mer frequency, TF over GST control)","1.2 fold enrichment (6-mer frequency, TF over GST control)","1.35 fold enrichment (6-mer frequency, TF over GST control)","1.3 fold enrichment (6-mer frequency, TF over GST control)","1.27 fold enrichment (6-mer frequency, TF over GST control)"
TTAACA,"1.19 fold enrichment (6-mer frequency, TF over GST control)","1.2 fold enrichment (6-mer frequency, TF over GST control)","1.19 fold enrichment (6-mer frequency, TF over GST control)","1.21 fold enrichment (6-mer frequency, TF over GST control)","1.18 fold enrichment (6-mer frequency, TF over GST control)","1.14 fold enrichment (6-mer frequency, TF over GST control)","1.19 fold enrichment (6-mer frequency, TF over GST control)","1.11 fold enrichment (6-mer frequency, TF over GST control)"
TCCGAT,"1.25 fold enrichment (6-mer frequency, TF over GST control)","1.22 fold enrichment (6-mer frequency, TF over GST control)","1.28 fold enrichment (6-mer frequency, TF over GST control)","1.34 fold enrichment (6-mer frequency, TF over GST control)","1.27 fold enrichment (6-mer frequency, TF over GST control)","1.27 fold enrichment (6-mer frequency, TF over GST control)","1.35 fold enrichment (6-mer frequency, TF over GST control)","1.39 fold enrichment (6-mer frequency, TF over GST control)"
TAGCTA,"1.23 fold enrichment (6-mer frequency, TF over GST control)","1.24 fold enrichment (6-mer frequency, TF over GST control)","1.28 fold enrichment (6-mer frequency, TF over GST control)","1.08 fold enrichment (6-mer frequency, TF over GST control)","1.31 fold enrichment (6-mer frequency, TF over GST control)","1.16 fold enrichment (6-mer frequency, TF over GST control)","1.18 fold enrichment (6-mer frequency, TF over GST control)","1.28 fold enrichment (6-mer frequency, TF over GST control)"
TCTATT,"1.26 fold enrichment (6-mer frequency, TF over GST control)","1.28 fold enrichment (6-mer frequency, TF over GST control)","1.23 fold enrichment (6-mer frequency, TF over GST control)","1.37 fold enrichment (6-mer frequency, TF over GST control)","1.11 fold enrichment (6-mer frequency, TF over GST control)","1.18 fold enrichment (6-mer frequency, TF over GST control)","1.25 fold enrichment (6-mer frequency, TF over GST control)","1.29 fold enrichment (6-mer frequency, TF over GST control)"
CCATTT,"1.32 fold enrichment (6-mer frequency, TF over GST control)","1.25 fold enrichment (6-mer frequency, TF over GST control)","1.41 fold enrichment (6-mer frequency, TF over GST control)","1.21 fold enrichment (6-mer frequency, TF over GST control)","1.24 fold enrichment (6-mer frequency, TF over GST control)","1.31 fold enrichment (6-mer frequency, TF over GST control)","1.34 fold enrichment (6-mer frequency, TF over GST control)","1.34 fold enrichment (6-mer frequency, TF over GST control)"
AACAAT,"1.31 fold enrichment (6-mer frequency, TF over GST control)","1.26 fold enrichment (6-mer frequency, TF over GST control)","1.27 fold enrichment (6-mer frequency, TF over GST control)","1.2 fold enrichment (6-mer frequency, TF over GST control)","1.24 fold enrichment (6-mer frequency, TF over GST control)","1.36 fold enrichment (6-mer frequency, TF over GST control)","1.32 fold enrichment (6-mer frequency, TF over GST control)","1.31 fold enrichment (6-mer frequency, TF over GST control)"
GAAATC,"1.31 fold enrichment (6-mer frequency, TF over GST control)","1.42 fold enrichment (6-mer frequency, TF over GST control)","1.41 fold enrichment (6-mer frequency, TF over GST control)","1.4 fold enrichment (6-mer frequency, TF over GST control)","1.46 fold enrichment (6-mer frequency, TF over GST control)","1.58 fold enrichment (6-mer frequency, TF over GST control)","1.42 fold enrichment (6-mer frequency, TF over GST control)","1.49 fold enrichment (6-mer frequency, TF over GST control)"
ACTGAT,"1.26 fold enrichment (6-mer frequency, TF over GST control)","1.25 fold enrichment (6-mer frequency, TF over GST control)","1.28 fold enrichment (6-mer frequency, TF over GST control)","1.1 fold enrichment (6-mer frequency, TF over GST control)","1.13 fold enrichment (6-mer frequency, TF over GST control)","1.22 fold enrichment (6-mer frequency, TF over GST control)","1.25 fold enrichment (6-mer frequency, TF over GST control)","1.2 fold enrichment (6-mer frequency, TF over GST control)"
ATTCCT,"1.2 fold enrichment (6-mer frequency, TF over GST control)","1.32 fold enrichment (6-mer frequency, TF over GST control)","1.39 fold enrichment (6-mer frequency, TF over GST control)","1.32 fold enrichment (6-mer frequency, TF over GST control)","1.39 fold enrichment (6-mer frequency, TF over GST control)","1.68 fold enrichment (6-mer frequency, TF over GST control)","1.47 fold enrichment (6-mer frequency, TF over GST control)","1.35 fold enrichment (6-mer frequency, TF over GST control)"
TCTCCC,"1.89 fold enrichment (6-mer frequency, TF over GST control)","1.61 fold enrichment (6-mer frequency, TF over GST control)","1.6 fold enrichment (6-mer frequency, TF over GST control)","1.6 fold enrichment (6-mer frequency, TF over GST control)","1.57 fold enrichment (6-mer frequency, TF over GST control)","1.7 fold enrichment (6-mer frequency, TF over GST control)","1.71 fold enrichment (6-mer frequency, TF over GST control)","1.76 fold enrichment (6-mer frequency, TF over GST control)"
TTTCGA,"1.61 fold enrichment (6-mer frequency, TF over GST control)","1.54 fold enrichment (6-mer frequency, TF over GST control)","1.42 fold enrichment (6-mer frequency, TF over GST control)","1.34 fold enrichment (6-mer frequency, TF over GST control)","1.29 fold enrichment (6-mer frequency, TF over GST control)","1.42 fold enrichment (6-mer frequency, TF over GST control)","1.41 fold enrichment (6-mer frequency, TF over GST control)","1.33 fold enrichment (6-mer frequency, TF over GST control)"
TCACTC,"1.27 fold enrichment (6-mer frequency, TF over GST control)","1.16 fold enrichment (6-mer frequency, TF over GST control)","1.23 fold enrichment (6-mer frequency, TF over GST control)","1.12 fold enrichment (6-mer frequency, TF over GST control)","1.2 fold enrichment (6-mer frequency, TF over GST control)","1.1 fold enrichment (6-mer frequency, TF over GST control)","1.22 fold enrichment (6-mer frequency, TF over GST control)","1.19 fold enrichment (6-mer frequency, TF over GST control)"
TATCAC,"1.19 fold enrichment (6-mer frequency, TF over GST control)","1.23 fold enrichment (6-mer frequency, TF over GST control)","1.2 fold enrichment (6-mer frequency, TF over GST control)","1.25 fold enrichment (6-mer frequency, TF over GST control)","1.14 fold enrichment (6-mer frequency, TF over GST control)","1.14 fold enrichment (6-mer frequency, TF over GST control)","1.19 fold enrichment (6-mer frequency, TF over GST control)","1.25 fold enrichment (6-mer frequency, TF over GST control)"
TAAGTA,"1.24 fold enrichment (6-mer frequency, TF over GST control)","1.22 fold enrichment (6-mer frequency, TF over GST control)","1.2 fold enrichment (6-mer frequency, TF over GST control)","1.21 fold enrichment (6-mer frequency, TF over GST control)","1.13 fold enrichment (6-mer frequency, TF over GST control)","1.25 fold enrichment (6-mer frequency, TF over GST control)","1.23 fold enrichment (6-mer frequency, TF over GST control)","1.28 fold enrichment (6-mer frequency, TF over GST control)"
